F508del corr = F508del CFTR correction, initial screen, CFBE line, single point; CFBE cells, YFP halide quenching; stimulated with forskolin plus potentiator P3; % fluorescence drop versus neutral controls; 350,000 compounds, 0.36% hits; activity (quench increase), % at 7.58 µM;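 active = mean added fluorescence quench of at least 8% versus neutral control, with both replicates also reaching 8%; inconclusive = only one of the mean or replicate conditions met; inactive = mean below 8% and not both replicates reaching 8%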;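 also: cells transiently co-express mutant CFTR-F508del with the halide-sensitive YFP; corrector assay measuring rescue of mutant channel to the surface after 24 h compound exposure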
PAX8 inh HTS = inhibitors of PAX8-driven TPO luciferase reporter, primary screen, RMG-I cells, single concentration. inhibition, % at 12.6 µM. SteadyGlo, 24 h. 360,000 compounds, 1.2% hits;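 active = mean replicate inhibition at least 60% with every replicate also reaching 60%; inconclusive = only one of the two criteria is met; inactive = mean below 60% and not all replicates reaching 60%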;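 also: luciferase light reporting Pax8 driven TPO promoter activity; plate controls were median of neutral control wells for no effect and mitoxantrone controls for full effect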
EWS-Fli inh = EWS/Fli-driven NR0B1 reporter inhibitors, primary screen, A673 cells, NR0B1 luciferase, luminescence, MLPCN library; viability-normalised; 350,000 compounds, 0.67% hits; inhibition, % at 12.6 µM;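 active = mean inhibition of at least 50% after viability correction, with every replicate also passing that limit; inconclusive = mean reaches 50% but only one of two replicates passes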;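 also: firefly luciferase signal divided by Alamar Blue viability fluorescence both relative to DMSO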
LGR2 inh = inhibitors of bursicon-induced LGR2 CRE-luciferase signal, primary screen, cell-based, HEK293, CRE-luciferase reporter, bursicon stimulation; inhibition, % at 9.99 µM; 380,000 compounds, 0.35% hits; bursicon-stimulated, 4 h; AID 720647, 2013; Drosophila bursicon receptor LGR2 (rickets);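 active = drop in luminescence signal, shown as inhibition above about 50% in the replicate tests, limit read from the data, passing the limit was not always enough; inconclusive = probably only some replicates passing the limit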;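 also: agonist challenge used bursicon conditioned medium at about half maximal strength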
An asterisk follows results filed as active; u = inconclusive; x = no result given. Shown are actives, neighbours in structure and some others; about 1.8% of the full set was active somewhere.

SMILES	F508del corr	PAX8 inh HTS	EWS-Fli inh	LGR2 inh
O=C1CCCN1CCCNCCCn1cnc2c(OCc3ccccc3)ncnc21	-1	8	4	-9
COc1cccc(S(=O)(=O)N(C)C[C@H]2OCc3ccccc3-c3c(n(C)c4ccccc34)C(=O)N([C@H](C)CO)C[C@@H]2C)c1	-6	66*	21	0
CC1C=NC(S(=O)(=O)N2CC[C@@H]3[C@H](CO)N(C)c4ccc(C5=CCCCC5)cc4[C@@H]32)=N1 (some centres not stated)	-2	-10	-9	1
Cc1ccc(S(=O)(=O)N(C)C[C@H]2OCCCC[C@@H](C)Oc3ccc(N(C)C)cc3C(=O)N([C@H](C)CO)C[C@H]2C)cc1	0	47	7	8
C[C@@H]1CN([C@H](C)CO)C(=O)c2cc(NC(=O)Nc3cccc4ccccc34)ccc2O[C@@H]1CN(C)C(=O)Nc1cccc2ccccc12	-5	78*	6	2
COC(=O)c1ccc(CSc2n[nH]c(C)n2)o1	4	78*	1	-16
COc1ccc(-c2cc(C(F)F)n3ncc(C(=O)N4CCc5ccccc54)c3n2)cc1	14*	-16	57*	-13
C[n+]1c(-c2ccccc2)cc2c(=Cc3ccc([N+](=O)[O-])cc3)c3ccccc3n21	0	74*	5	-2
C[C@H]1CN([C@@H](C)CO)S(=O)(=O)c2ccc(C#CC3CCCCC3)cc2O[C@H]1CN(C)Cc1cccnc1	9.9*	x	27	-12
COc1ccc([Si](C)(C)[C@@H]2[C@@H](CCO)O[C@]3(C(=O)N(Cc4ccc(NC(=O)[C@H](C)O)cc4)c4ccccc43)[C@H]2C)cc1	-9	101*	23	x
COc1ccc(S(=O)(=O)N2CCCC2CNC(=O)C(=O)Nc2ccc(C)cc2)cc1 (configuration not stated)	3	7	3	10
CCNC(=O)C1CCCN(C(=O)c2ccc(F)c(Cl)c2)CC1 (configuration not stated)	4	76*	-6	-4
Cc1c(C(=O)Nc2ccccc2)cnn1-c1ccccc1	-21	-167	-110	-73
O=c1c2ccccc2ncn1Cc1ccc(Cl)c(Cl)c1	4	14	13	-10
c1ccc(N=Nc2ccc(C3=NCCO3)cc2)cc1	-1	-44	43	81*
O=C(NCc1nnnn1-c1ccc(F)cc1)c1ccc2ccccc2c1	-5	4	13	-5
C[C@@H]1CCCCO[C@@H](CN(C)C)[C@H](C)CN([C@H](C)CO)C(=O)c2cc(NC(=O)Nc3ccc(C(F)(F)F)cc3)ccc2O1	-1	63*	6	x
COc1ccc(-c2ccc(C(=O)Nc3cccc(NS(C)(=O)=O)c3)c3occc23)c(C)c1	2	-19	-17	3
O=c1c(C=NCc2cccnc2)c(C(F)(F)F)[nH]n1-c1nc2ccccc2s1	-1	14	-23	58*
COc1ccc(S(=O)(=O)Nc2cccc3c2O[C@H](CN(C)C(=O)Nc2c(C)noc2C)[C@@H](C)CN([C@@H](C)CO)C3=O)cc1	2	x	-6	-4
Cn1c(Cn2cnc([N+](=O)[O-])n2)nnc1SCC(=O)Nc1ccccc1	0	81*	-3	-1
CCn1nc(C)cc1C(=O)N1CCCC(Nc2ccc(C(C)C)cc2)C1 (configuration not stated)	0	2	0	1
C[C@H](CO)N1C[C@H](C)[C@H](CN(C)Cc2ccc(C(F)(F)F)cc2)Oc2ccc(NC(=O)CCCCCC(=O)Nc3ccccc3N)cc2C1=O	0	u	1	15
CCN(CC)S(=O)(=O)c1ccc(NC(=O)c2cc(=O)[nH]c3ccccc23)cc1	0	13	13	-10
C[C@H](CO)N1C[C@H](C)[C@H](CN(C)C(=O)Nc2cccc(F)c2)Oc2cc(/C=C/c3ccccc3)ccc2S1(=O)=O	-2	20	29	-2
SMILES	F508del corr	PAX8 inh HTS	EWS-Fli inh	LGR2 inh
CCCCN1CC(COCc2ccccc2)Oc2cccc(OCCN3C(=O)[C@@H]4[C@H](C3=O)C3C=C[C@H]4C3)c2S1(=O)=O (some centres not stated)	1	85*	20	x
O=C1N(c2ccccc2)C[C@@H]2C[C@@H](c3cc4ccccc4o3)N3CCC[C@@]123	0	98*	39	90*
COc1ccc(C)cc1NS(=O)(=O)c1ccccc1	5	-6	25	0
CCCNC(=O)N1CC2(CN(Cc3ccncc3)C2)c2c(n(C)c3cc(OC)ccc23)[C@H]1CO	1	x	-3	-20
COc1cc(/C=C(\CC(=O)O)c2nc3ccccc3s2)ccc1OCC(=O)Nc1ccccc1F	18*	12	-13	-19
O=C(Nc1ccc(F)cc1)N1CC(=O)N2[C@@H](CO)[C@@H](c3ccc(C#Cc4ccc(F)cc4)cc3)[C@@H]2C1	2	119*	2	11
CCCc1nnc(NC(=O)c2nc(S(=O)(=O)Cc3cccc(C)c3)ncc2Cl)s1	0	-7	x	-10
C[C@H](CO)N1C[C@H](C)[C@H](CN(C)Cc2cccc(C(=O)O)c2)Oc2cc(C3=CCCCC3)ccc2S1(=O)=O	1	-12	6	4
CC(C)NC(=O)N(C)C[C@H]1Oc2ccc(NC(=O)Nc3ccc(C(F)(F)F)cc3)cc2CC(=O)N([C@@H](C)CO)C[C@H]1C	2	52	63*	-1
O=C(Nc1cccc(S(=O)(=O)N2CCOCC2)c1)c1ccc(Cl)nc1	-5	25	-73	-3
Cc1noc(C)c1S(=O)(=O)N(C)C[C@H]1OCCCC[C@@H](C)Oc2ccc(NC(=O)Cc3ccccc3)cc2C(=O)N([C@@H](C)CO)C[C@@H]1C	-3	6	8	15
O=S(=O)(CS(=O)(=O)c1ccc(Cl)cc1)c1ccc(Cl)cc1	0	1	0	-4
Cc1ccc(C(=O)c2cc([N+](=O)[O-])ccc2N2CCCCC2)c(C)c1	x	89*	48	5
Cc1cc(Cl)c2ccccc2n1	x	30	1	13
C[C@@H]1CN([C@@H](C)CO)S(=O)(=O)c2ccc(C#Cc3ccccc3F)cc2O[C@H]1CN(C)CC1CCOCC1	3	94*	23	31
C/C(=N\NC(=O)c1cc(-c2cccs2)nc2ccccc12)c1ccccn1	12*	79*	-3	x
COC(=O)[C@]1(C)N[C@H](CN(C)S(=O)(=O)c2ccc(OC)cc2)[C@@H]2C(=O)N(C)C(=O)[C@@H]21	-3	-9	3	x
COc1ccc2c(c1)/C(=C\c1cccc(/C=C3/C(=O)Nc4ccc(OC)cc43)n1)C(=O)N2	-10	27	67*	74*
CC(C)c1ccc(NC(=O)C2(C)Cc3c(-c4ccc(N(C)C)cc4)ccnc3O2)cc1 (configuration not stated)	-3	-14	0	-4
Cc1cc(C(=O)NCC(=O)OC(C)C(=O)N2CCOCC2)ccc1[N+](=O)[O-] (configuration not stated)	4	-8	-5	-7
CN1c2ccccc2C(C)(C)C12C=Nc1c(cc(N3CCOCC3)c3ccccc13)O2 (configuration not stated)	x	72*	x	x
O=C1c2cccc3cc([N+](=O)[O-])cc(c23)C(=O)N1CCN1CCCC1	7	90*	69*	32
COc1ccc(S(=O)(=O)Nc2ccc3c(c2)C(=O)N([C@H](C)CO)C[C@@H](C)[C@@H](CN(C)Cc2ccc(C(F)(F)F)cc2)OCCCC[C@H](C)O3)cc1	5	105*	11	-2
Cc1cc2c(s1)Nc1ccccc1N=C2N1CCN(C)CC1	9.4*	-1	-9	4
